Test results taken from PubChem BioAssay AID2796 (The Scripps Research Institute Molecular Screening Center, 2010).
The whole screen tested about 320,000 compounds, of which about 8,000 (2.5%) were called active. Only a selection was taken, and actives are over-represented in it overall. Values without a mark were called inactive. Cut-off read from the data, not from the text of the source: active = activation above about 47%; inactive = the rest.

Biological target: Aryl hydrocarbon receptor (Homo sapiens) (UniProt P35869)
Sequence (P35869 whole entry, looked up): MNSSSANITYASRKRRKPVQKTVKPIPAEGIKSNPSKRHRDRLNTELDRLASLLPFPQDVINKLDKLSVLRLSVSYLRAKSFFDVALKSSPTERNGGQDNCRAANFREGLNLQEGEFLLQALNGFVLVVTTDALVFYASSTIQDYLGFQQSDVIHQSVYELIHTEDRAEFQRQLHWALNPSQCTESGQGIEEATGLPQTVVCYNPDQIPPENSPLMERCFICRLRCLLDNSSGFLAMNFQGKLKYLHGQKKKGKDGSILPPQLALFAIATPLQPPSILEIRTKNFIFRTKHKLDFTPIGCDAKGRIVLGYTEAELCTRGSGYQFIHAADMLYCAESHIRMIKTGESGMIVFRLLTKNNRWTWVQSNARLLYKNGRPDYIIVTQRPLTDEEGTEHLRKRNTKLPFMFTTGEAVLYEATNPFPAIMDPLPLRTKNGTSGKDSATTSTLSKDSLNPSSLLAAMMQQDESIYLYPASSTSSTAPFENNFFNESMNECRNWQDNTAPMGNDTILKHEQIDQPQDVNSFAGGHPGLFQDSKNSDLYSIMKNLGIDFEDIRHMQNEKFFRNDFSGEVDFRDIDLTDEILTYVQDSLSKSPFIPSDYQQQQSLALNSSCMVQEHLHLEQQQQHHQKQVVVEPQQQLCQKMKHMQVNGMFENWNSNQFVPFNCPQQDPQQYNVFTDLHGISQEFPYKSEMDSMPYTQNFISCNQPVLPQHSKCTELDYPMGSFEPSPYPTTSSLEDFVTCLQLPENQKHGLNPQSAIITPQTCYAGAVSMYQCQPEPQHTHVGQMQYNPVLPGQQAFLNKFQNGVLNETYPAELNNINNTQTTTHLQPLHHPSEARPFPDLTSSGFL
Assay: AHR activators, primary screen, cell-based, luminescence, luciferase reporter, human (AID 2796);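 note: 0% = vehicle wells and 100% = reference agonist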
Conditions: AHR-responsive luciferase reporter cells, at 5 µM, stronger effect = higher value

Compound	activation
CCCCN(C)CCC(=O)Nc1ccc(Cl)cc1	0.37%
O=[N+]([O-])c1ccc2[nH]c3c(c2c1)CCCC3O (stereo unspecified)	-1.41%
Cc1ccc(C(=O)Nc2ccccc2-c2ccccc2)cc1S(=O)(=O)Nc1ccccc1	2.25%
CC(C)CNC(=S)Nc1ccc(F)cc1	-0.24%
COC(=O)c1ccc(/C=C/c2c(-c3ccc(OC)cc3)sc3ccccc23)cc1	51.7% (active)
Cc1ccc(NC(=O)CSc2nnc(CNC(=O)c3ccccc3F)o2)cc1Cl	26.2%
CCCCn1nc(C(=O)Nc2cccc(C(=O)NC3CC3)c2)c2ccccc2c1=O	-0.03%
COc1cccc(C(=O)Nc2nc3ccc(S(C)(=O)=O)cc3s2)c1	7.38%
CC(C)CNc1ncnc2c1cnn2Cc1ccc(Cl)cc1	0%
CCOC(=O)CCP(=O)(O)C(O)(c1ccccc1)c1ccccc1	-2.52%
COC(=O)/C(=C\Nc1ccccc1)NC(=O)c1ccc(Cl)cc1Cl	1.34%
CC(C)OCCCNC(=S)N1CCC(C(=O)c2ccc3c(c2)OCCO3)CC1	1.57%
Fc1ccccc1-c1cc2cc3c(cc2cn1)OCO3	77.2% (active)
O=c1[nH]c(N2CCOCC2)nc2ccccc12	2.44%
COc1ccc(C(=O)Nc2ncc3c(n2)-c2ccccc2CC3)cc1	103% (active)
O=C(COc1ccccc1F)Nc1nc(-c2ccccn2)cs1	12.4%
Cc1ccc(C)c(S(=O)(=O)N2CCCOC2CNC(=O)C(=O)NC2CCCCC2)c1 (stereo unspecified)	2.26%
O=C(N/N=C/c1ccco1)c1ccc(C(=O)N/N=C/c2ccco2)o1	86% (active)
O=C(NNS(=O)(=O)c1ccc(F)cc1)C1CCCCC1	-0.99%
CCOC(=O)c1cc(S(=O)(=O)NCCc2ccc(OC)c(OC)c2)cn1C	1.77%
Cc1nn(C)c(C)c1Sc1ccccc1N	2.57%

Compound	activation
COc1ccc(OC)c(N=Cc2c(O)[nH]c3ccccc23)c1	54.3% (active)
O=C(Nn1cnc2ccccc2c1=O)c1ccccc1	4.61%
Cn1c(=O)c2c(nc(N3CCOCC3)n2CCNC2=NCCC2)n(C)c1=O	-1.68%
CCOc1ccc(/C=C(/NC(=O)c2ccccc2)C(=O)NCCC(=O)O)cc1	3.46%
C=CCSc1nnc(Cn2c(=O)sc3ccccc32)n1C	0.37%
O=C(c1ccc(N2CCOCC2)c([N+](=O)[O-])c1)N1CCN(S(=O)(=O)c2cccs2)CC1	-4.2%
CC1Cc2ccccc2N1C(=O)CSc1nnc(C2CC2)n1C (stereo unspecified)	93% (active)
COC(=O)C1=C(N)Oc2c(oc(CO)cc2=O)C1c1c(F)cccc1Cl (stereo unspecified)	-0.25%
COC(C(=O)Nc1ccc(S(=O)(=O)Nc2ccc(C)c(C)c2)cc1)c1ccccc1 (stereo unspecified)	-0.6%
CN1C(=O)/C(=N/OC(=O)c2ccccc2Br)c2ccccc21	-2.06%
CN(C)S(=O)(=O)c1ccc2oc(SCC(=O)Nc3ccccc3F)nc2c1	10.3%
Cc1c(C(=O)OCC(=O)N2CCCC2=O)oc2ccccc12	1.38%
CC(C)OC(=O)CN1CCN(c2ccc(Cl)cc2)CC1	1.24%
COc1ccccc1-c1nnc(NC(=O)c2ccc3ncsc3c2)o1	48.6% (active)
COc1cc([N+](=O)[O-])ccc1NC(=O)CN1CCCC1	4.3%
Cn1c(=O)n(C)c2cc(/C=N/NC(=O)c3cccc(Br)c3)ccc21	31.6%
CN(C)CCCNC(=S)N1CCC(c2nc3ccccc3[nH]2)CC1	-0.37%
COc1ccc(S(=O)(=O)NC(C)C(=O)NCc2ccncc2)cc1Cl (stereo unspecified)	-0.4%
CCn1c(CSc2ncccn2)nnc1SCC(=O)N1c2ccccc2CC1C (stereo unspecified)	-1.92%
CCc1ccc(Oc2nc([N+](=O)[O-])nn2C)cc1	-3.57%
Cc1cccc(C)c1Nc1nnc(SCC(=O)NCCCN2CCCC2=O)s1	-0.54%

Compound	activation
CC1CCc2c(c3ccccc3[nH]c2=O)O1 (stereo unspecified)	45.7%
Cc1ccc(Cl)cc1NC(=O)COC(=O)C1CCCCC1	0.36%
O=C(CC12CC3CC(CC(C3)C1)C2)Nc1ccc2c(c1)COC2=O	0.6%
Cn1nccc1NC(=O)Nc1ccc(OC(F)(F)F)cc1	3.12%
COCc1cc(C)nc(Nc2cc(C)ccc2C)c1C#N	52.2% (active)
CCC(C)(C(=O)NC1CCCCC1)N(C)C(=O)c1ccc2c(c1)OCO2 (stereo unspecified)	-0.09%
COc1ccc(/C=N/NC(=O)c2cc(-c3cccc(C)c3)nc3ccccc23)cc1O	21.2%
O=C(Nc1ccccc1)c1ccc2c(c1)OCCCO2	-1.81%
Cc1ccc(O)c(CCc2ccccc2)n1	21.5%
CCCc1cc(=O)oc2c(C)c(OCC(=O)N3CCC(C(=O)O)CC3)ccc12	0.65%
COc1ccc(C2Nc3ccccc3C(=O)N2c2ccc(F)cc2)cc1Cn1nnc2ccccc21 (stereo unspecified)	4.17%
CCC(CO)Oc1cc(NC(=O)c2cccc3ccccc23)c2ncn(C(C)C)c2c1 (stereo unspecified)	5.86%
Cc1ccsc1C(=O)NC1CCCCC1C (stereo unspecified)	-0.06%
O=S(=O)(O)Oc1c[nH]c2ccccc12	66.7% (active)
Cc1ccc(NC(=O)C2CCC(C(C)(C)C)CC2)cc1S(=O)(=O)N1CCOCC1 (stereo unspecified)	1.24%
Nc1c(C(=O)c2cccs2)sc2nsc(SCCN3CCCCC3)c12	25.2%
O=C(NC(=S)N1CCc2ccccc21)c1ccco1	8.66%
Cc1noc(C)c1NC(=O)Nc1ccc2c(c1)C(=O)N([C@H](C)CO)C[C@H](C)[C@@H](CN(C)C(=O)Nc1ccc(C(F)(F)F)cc1)O2	3.05%
O=C(Cc1cccs1)Nc1cccc(-c2nc3ccccc3[nH]2)c1	75.8% (active)
